# Records with an inconclusive call do not appear. Activity calls are given as the source filed them. Calls follow the shape of the dose curve; as a rule, active = well fitted inhibition curve with a large enough effect in the repeat runs; inconclusive = weak or mixed curves; inactive = flat fitted curve, though single readings scatter.
# Target: Luciferin 4-monooxygenase (Photinus pyralis) (UniProt P08659)
# Assay: qHTS assay to identify small molecule inhibitors of firefly luciferase (AID 1224835); also: nearly all actives have a fitted effect of over 25% in size
# Settings: purified P. pyralis luciferase, luminescence inhibition; series mostly up to 52.9 µM; activity change, negative = inhibition: at the top concentration
# Method in brief: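 Quantitative HTS format; KM concentrations of both substrates. Purified P. pyralis FLuc activity quantified from luminescence images.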
# % is scaled to controls: 0 for no effect and ±100 for the full control effect; potency is read from the fitted curve at half-maximal effect.
# Chain of Luciferin 4-monooxygenase (Photinus pyralis) (P08659 whole entry, looked up): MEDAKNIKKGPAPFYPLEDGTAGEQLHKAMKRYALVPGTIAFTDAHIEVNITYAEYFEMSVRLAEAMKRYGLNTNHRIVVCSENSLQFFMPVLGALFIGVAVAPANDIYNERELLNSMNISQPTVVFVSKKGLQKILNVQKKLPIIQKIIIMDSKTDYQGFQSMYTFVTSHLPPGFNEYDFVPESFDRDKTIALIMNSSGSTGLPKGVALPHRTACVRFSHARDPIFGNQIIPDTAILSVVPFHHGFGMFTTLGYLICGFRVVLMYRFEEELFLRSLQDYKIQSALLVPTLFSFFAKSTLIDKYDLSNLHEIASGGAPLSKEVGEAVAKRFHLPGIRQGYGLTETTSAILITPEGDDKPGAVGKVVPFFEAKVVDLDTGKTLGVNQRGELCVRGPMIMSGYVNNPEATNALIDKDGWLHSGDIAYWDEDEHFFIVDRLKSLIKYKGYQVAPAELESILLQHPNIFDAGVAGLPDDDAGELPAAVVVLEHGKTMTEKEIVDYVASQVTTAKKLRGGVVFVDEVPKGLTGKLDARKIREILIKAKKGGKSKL
Structure (SMILES),"activity change, negative = inhibition",Potency
C=C(C)[C@@H]1CCC2=CCC[C@@H](C)[C@]2(C)C1,0.643% [at 115 µM] (inactive),
Oc1c(I)cc(I)c2cccnc12,2.31% (inactive),
CN1CCCC(n2nc(Cc3ccc(Cl)cc3)c3ccccc3c2=O)CC1 (stereo not given),0.549% (inactive),
CCC1NC(=O)c2cc(S(N)(=O)=O)c(Cl)cc2N1 (stereo not given),-5.46% (inactive),
CCC=CC#N,-0.985% [at 115 µM] (inactive),
CC1CC(C)C(=O)C1=O (stereo not given),1.37% [at 115 µM] (inactive),
C1COC1,1.51% [at 115 µM] (inactive),
CCCCCCC(C)(C)C(=O)O,2.77% [at 115 µM] (inactive),
Cc1cccc(N(C)C(=S)Oc2ccc3c(c2)CCC3)c1,-6.57% (inactive),
O=C1c2ccccc2C(=O)c2c(O)c(O)cc(O)c21,,44.8 µM (active)
CC1CC(OC(=O)C(O)c2ccccc2)CC(C)(C)N1C (stereo not given),11.8% (inactive),
CCOC(C)=O,-1.38% [at 115 µM] (inactive),
CCCCC(CC)COP(=O)(O)O (stereo not given),-9.18% [at 115 µM] (inactive),
CC(CCC(=O)O)C(=O)O (stereo not given),2.8% [at 115 µM] (inactive),
CCC(C)COC(=O)CC(C)C (stereo not given),0.172% [at 115 µM] (inactive),
CCCCN(CCCC)C(C(N)=O)c1ccc(OC)cc1 (stereo not given),0.349% (inactive),
Cc1ccco1,0.488% [at 115 µM] (inactive),
CCCCCC[C@@H](O)C/C=C\CCCCCCCC(=O)OCC(O)CO (stereo not given in full),1.82% [at 115 µM] (inactive),
CCOC(=O)/C=C/C(=O)OCC,-0.499% [at 115 µM] (inactive),
C[C@@H]1CN(CCCn2c3ccccc3c3ccccc32)C[C@H](C)N1,3.4% (inactive),

Structure (SMILES),"activity change, negative = inhibition",Potency
O=c1[nH]c2ccc(Cl)cc2o1,-2.44% [at 115 µM] (inactive),
O=C1Cc2cc(Cl)ccc2N1,-0.0481% (inactive),
CCC(C)COC(C)=O (stereo not given),0.512% [at 115 µM] (inactive),
Nc1nnc(-c2ccc([N+](=O)[O-])o2)o1,1.17% [at 115 µM] (inactive),
N#[N+]c1ccc2c(S(=O)(=O)[O-])cccc2c1O,,44.8 µM (active)
Cc1cc(O)c(C)c(C)c1O,-3.23% (inactive),
Oc1cccc(Nc2ccccc2)c1,,37.1 µM (active)
CC(=O)OCC(=O)NCCCOc1cccc(CN2CCCCC2)c1,-0.792% (inactive),
O=C(/C=C/c1ccccc1)OCCc1ccccc1,,4.48 µM (active)
CC(=O)Nc1ccc(C)cc1C,1.84% [at 115 µM] (inactive),
COC(=O)c1nc(Cl)c(Cl)nc1N,-2.28% (inactive),
CCCCCC[C@@H](O)C/C=C\CCCCCCCC(=O)O,-2.04% [at 115 µM] (inactive),
NCCNCCO,1.17% [at 115 µM] (inactive),
Cc1ccc2c(Br)cc(Br)c(O)c2n1,0.0059% (inactive),
O=C(O)C[C@H](NC(=O)OCc1ccccc1)C(=O)O,2.13% [at 115 µM] (inactive),
O=C(Nc1cccc2c(=O)cc(-c3nn[nH]n3)oc12)c1ccc(OCCCCc2ccccc2)cc1,,27.5 µM (active)
CCOC(=O)c1ccc(I)cc1,,50.7 µM (active)
CC(=O)c1ccc([N+](=O)[O-])cc1,0.206% [at 115 µM] (inactive),
CC[N+](CC)(CCNC(=O)C(=O)NCC[N+](CC)(CC)Cc1ccccc1Cl)Cc1ccccc1Cl,-0.929% (inactive),
Cc1ccc(C(C)(C)O)cc1,5.36% [at 115 µM] (inactive),

# From PubChem BioAssay (Tox21)
